26 compounds from the supplement of paper PMC7411640 can be followed below.

The subject of the experiment is MDA-MB-468. Briefly: phospho-S6 immunofluorescence (DAPI-normalised), per-plate z-score; higher = higher phospho-S6 signal (less pathway suppression). The following applies: 24 h. As for the experimental part: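 GPCR-targeted compound library (MedChemExpress HY-L006) tested on MDA-MB-468 PTEN-null TNBC cells in 384-well plates at 0.1, 1 or 10 uM, combined with vehicle, GDC0941 450 nM or lapatinib 1 uM, for 24 h. Phospho-S6 (S240/244) immunofluorescence normalised to DAPI and expressed as a per-plate z-score; values are the mean of biological triplicates.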

Structures can show the parent of a compound that is named as a salt.

For `CCc1nn(CCCN2CCN(c3cccc(Cl)c3)CC2)c(=O)n1CCOc1ccccc1` [Nefazodone (hydrochloride)] (compound 10 µM), the “phospho-S6 immunofluorescence (z-score)” value is, setting by setting: (co-treatment: GDC0941 450 nM) -4.37; (co-treatment: lapatinib 1 uM) -2.37; (co-treatment: vehicle) -1.26.
As for `O=C(CCCN1CCC(O)(c2ccc(Cl)cc2)CC1)c1ccc(F)cc1` [Haloperidol] (compound 10 µM), the “phospho-S6 immunofluorescence (z-score)” value reads like this: (co-treatment: GDC0941 450 nM) 1.78; (co-treatment: lapatinib 1 uM) -0.01; (co-treatment: vehicle) 0.93.
Turning to `Cc1ccc(Sc2ccccc2N2CCNCC2)c(C)c1` [Vortioxetine] (compound 10 µM), the “phospho-S6 immunofluorescence (z-score)” value (co-treatment: GDC0941 450 nM) is -5.05, the “phospho-S6 immunofluorescence (z-score)” value (co-treatment: lapatinib 1 uM) was -7.7 and the “phospho-S6 immunofluorescence (z-score)” value (co-treatment: vehicle) is -6.93.
The corresponding values for `N#Cc1ccc2[nH]cc(CCCCN3CCN(c4ccc5oc(C(N)=O)cc5c4)CC3)c2c1` [Vilazodone] (compound 10 µM) are 0.37, 0.11 and 1.24.
For the compound `NCCCCN(Cc1nc2ccccc2[nH]1)[C@H]1CCCc2cccnc21` [AMD-070 (hydrochloride)] (compound 10 µM), the “phospho-S6 immunofluorescence (z-score)” value runs as follows: (co-treatment: GDC0941 450 nM) -4.2; (co-treatment: lapatinib 1 uM) -3.44; (co-treatment: vehicle) -3.01.
Regarding `COc1cc(N)c(Cl)cc1C(=O)NC1CCN(CCCOc2ccc(F)cc2)CC1OC` (stereo not drawn) [Cisapride] (compound 10 µM), the “phospho-S6 immunofluorescence (z-score)” value (co-treatment: GDC0941 450 nM) is -1.02, the “phospho-S6 immunofluorescence (z-score)” value (co-treatment: lapatinib 1 uM) was -1.88 and the “phospho-S6 immunofluorescence (z-score)” value (co-treatment: vehicle) was -0.58.
The corresponding values for `CC1(C)CN2C(CSC(=NC3CCCCC3)NC3CCCCC3)=CSC2=N1` [IT1t (dihydrochloride)] (compound 10 µM) are -2.08, -0.41 and -1.11.
The corresponding values for `OCC1OC(n2cnc3c(NCCc4ccccc4)ncnc32)C(O)C1O` (stereo not drawn) [N6-(2-Phenylethyl)adenosine] (compound 10 µM) are 0.87, 1.11 and 0.72.
The matching figures for `CN1CCN(CCCN2c3ccccc3Sc3ccc(C(F)(F)F)cc32)CC1` [Trifluoperazine (dihydrochloride)] (compound 10 µM): -4.47, -5.54 and -4.02.
As for `Nc1ncnc2c1ncn2C1CCCO1` (stereo not drawn) (compound 10 µM), the “phospho-S6 immunofluorescence (z-score)” value reads like this: (co-treatment: GDC0941 450 nM) 0.45; (co-treatment: lapatinib 1 uM) -0.67; (co-treatment: vehicle) -0.21.
In the case of `O=C1Cc2cc(CCN3CCN(c4nsc5ccccc45)CC3)c(Cl)cc2N1` [Ziprasidone (hydrochloride monohydrate)] (compound 10 µM), the “phospho-S6 immunofluorescence (z-score)” value (co-treatment: GDC0941 450 nM) was -5.1, the “phospho-S6 immunofluorescence (z-score)” value (co-treatment: lapatinib 1 uM) is -9.79 and the “phospho-S6 immunofluorescence (z-score)” value (co-treatment: vehicle) was -5.97.
The corresponding values for `CCCC(=O)OC(CNC(C)(C)C)COc1nsnc1N1CCOCC1` (racemic) [(RS)-Butyryltimolol] (compound 10 µM) are 0.09, -0.58 and -0.47.
For the compound `O=C(C[S+]([O-])Cc1ccco1)NC/C=C\COc1cc(CN2CCCCC2)ccn1` (stereo not drawn) [Lafutidine] (compound 10 µM), the “phospho-S6 immunofluorescence (z-score)” value (co-treatment: GDC0941 450 nM) was -0.67, the “phospho-S6 immunofluorescence (z-score)” value (co-treatment: lapatinib 1 uM) stood at 0.02 and the “phospho-S6 immunofluorescence (z-score)” value (co-treatment: vehicle) is -0.32.
With `CCC(=O)OCC(=O)[C@@]1(OC(=O)CC)[C@@H](C)C[C@H]2[C@@H]3CCC4=CC(=O)C=C[C@]4(C)[C@@]3(Cl)[C@@H](O)C[C@@]21C` [Beclometasone dipropionate] (compound 10 µM), the “phospho-S6 immunofluorescence (z-score)” value by setting is: (co-treatment: GDC0941 450 nM) 0.45; (co-treatment: lapatinib 1 uM) 0.54; (co-treatment: vehicle) 0.15.
Take `CC(ONC(=O)c1cc(C(F)(F)F)cc(C(F)(F)F)c1)C(=O)Nc1ccc(Cl)cc1` (stereo not drawn) (compound 10 µM): the “phospho-S6 immunofluorescence (z-score)” value runs as follows: (co-treatment: GDC0941 450 nM) -3.03; (co-treatment: lapatinib 1 uM) -1.73; (co-treatment: vehicle) -2.5.
For the compound `CCCN(CCc1cccs1)[C@H]1CCc2c(O)cccc2C1` [Rotigotine] (compound 10 µM), the “phospho-S6 immunofluorescence (z-score)” value is 0.53 (co-treatment: GDC0941 450 nM), -0.05 (co-treatment: lapatinib 1 uM) and -0.73 (co-treatment: vehicle).
With `CN1CCC[C@@H]1CCO[C@](C)(c1ccccc1)c1ccc(Cl)cc1` [Clemastine (fumarate)] (compound 10 µM), the “phospho-S6 immunofluorescence (z-score)” value runs as follows: (co-treatment: GDC0941 450 nM) 0.73; (co-treatment: lapatinib 1 uM) -3.01; (co-treatment: vehicle) 1.46.
As for `COC(c1ccccc1)(c1ccccc1)[C@H](Oc1nc(C)cc(C)n1)C(=O)O` [Ambrisentan] (compound 10 µM), the “phospho-S6 immunofluorescence (z-score)” value (co-treatment: GDC0941 450 nM) is 1.18, the “phospho-S6 immunofluorescence (z-score)” value (co-treatment: lapatinib 1 uM) came to 0.5 and the “phospho-S6 immunofluorescence (z-score)” value (co-treatment: vehicle) was -0.07.
For `CN1CCN2c3c(cccc31)[C@@H]1CN(CCCC(=O)c3ccc(F)cc3)CC[C@@H]12` [lumateperone (Tosylate)] (compound 10 µM), the “phospho-S6 immunofluorescence (z-score)” value was -3.44 (co-treatment: GDC0941 450 nM), -3.22 (co-treatment: lapatinib 1 uM) and -5.62 (co-treatment: vehicle).
For `CN(C)CCOC(C)(c1ccccc1)c1ccccn1` (stereo not drawn) [Doxylamine (succinate)] (compound 10 µM), the “phospho-S6 immunofluorescence (z-score)” value (co-treatment: GDC0941 450 nM) amounted to 0.33, the “phospho-S6 immunofluorescence (z-score)” value (co-treatment: lapatinib 1 uM) is -0.64 and the “phospho-S6 immunofluorescence (z-score)” value (co-treatment: vehicle) is 0.58.
Turning to `Cc1ccc(N(CC2=NCCN2)c2cccc(O)c2)cc1` [Phentolamine (mesylate)] (compound 10 µM), the “phospho-S6 immunofluorescence (z-score)” value was -0.17 (co-treatment: GDC0941 450 nM), 1.1 (co-treatment: lapatinib 1 uM) and -0.58 (co-treatment: vehicle).
The corresponding values for `C[C@H]1C[C@H]2[C@@H]3CCC4=CC(=O)C=C[C@]4(C)[C@@]3(F)[C@@H](O)C[C@]2(C)[C@@]1(O)C(=O)CO` [Betamethasone] (compound 10 µM) are -1.59, 1.5 and -0.96.
The matching figures for `CN(C)CCCN1c2ccccc2Sc2ccc(Cl)cc21` [Chlorpromazine (hydrochloride)] (compound 10 µM): 0.58, -1.09 and 3.4.
The matching figures for `Clc1ccc2nsnc2c1NC1=NCCN1` [Tizanidine (hydrochloride)] (compound 10 µM): 1.42, -0.07 and 0.54.
With `COc1ccc(/C=C/C(=O)Nc2ccccc2C(=O)O)cc1OC` [Tranilast (trans-)] (compound 10 µM), the “phospho-S6 immunofluorescence (z-score)” value by setting is: (co-treatment: GDC0941 450 nM) 0.32; (co-treatment: lapatinib 1 uM) -0.26; (co-treatment: vehicle) 0.65.
Regarding `OC(CCCN1CCCCC1)(c1ccccc1)c1ccccc1` [Diphenidol (hydrochloride)] (compound 10 µM), the “phospho-S6 immunofluorescence (z-score)” value is, setting by setting: (co-treatment: GDC0941 450 nM) 0.19; (co-treatment: lapatinib 1 uM) 1.09; (co-treatment: vehicle) 0.38.
